We go through 88 compounds from PubChem BioAssay AID504766 (The Scripps Research Institute Molecular Screening Center, 2011).

The structures appear in SMILES notation. Among all 340,000 compounds or so, about 3,400 (1%) were called active. The sample as a whole holds a higher share of actives than the screen did. Values without a mark were called inactive.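 Rule for the calls: active = inhibition above the mean over all tested compounds plus 3 SD (cut at about 4.2% in these data); inactive = the rest.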

Chain of Nuclear receptor subfamily 0 group B member 1 (Homo sapiens) (P51843 207-470 limits assumed): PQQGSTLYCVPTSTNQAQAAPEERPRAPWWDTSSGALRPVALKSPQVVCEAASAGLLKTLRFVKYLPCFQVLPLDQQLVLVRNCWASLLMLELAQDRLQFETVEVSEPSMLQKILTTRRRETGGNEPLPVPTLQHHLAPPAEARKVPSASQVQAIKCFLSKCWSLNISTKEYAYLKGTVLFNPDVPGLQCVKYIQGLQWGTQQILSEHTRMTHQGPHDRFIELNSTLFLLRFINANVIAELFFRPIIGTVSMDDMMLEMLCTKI

The assay concerns the target Nuclear receptor subfamily 0 group B member 1 (Homo sapiens) (UniProt P51843). The assay can be described thus: DAX1 (NR0B1) inhibitors, primary screen, cell-based, HEK293, Gal4-DAX1, luciferase luminescence (AID 504766).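 Note: 0% = DAX1-transfected cells with DMSO and 100% = empty-vector control cells with DMSO; inhibition shows as a rise in luminescence from relieved DAX1 repression.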 As to conditions: HEK293 Gal4-DAX1 luciferase reporter, at 6.75 µM, active compounds read high. On the technique in general: A reporter such as luciferase makes a cellular process visible.
As for `COc1ccc(CCNC(=O)CSc2nnc3ccc(-c4ccncc4)nn23)cc1`, the inhibition was 2.31%.

`CN(Cc1ccccc1)C(=O)c1ccc(COc2ccccc2)cc1`: the inhibition is 0.19%.

Take `O=C(CN1CCN(Cc2ccccc2)CC1)NC(c1ccccc1)c1ccccc1`: the inhibition was -1.74%.

Take `Cc1nnc(SCC(=O)NC(=O)NC2CCCC2)n1N`: the inhibition was -0.17%.

Take `CC1=C(C(=O)N(C)C)CC(CC(=O)NCCN2CCOCC2)C(=O)N1Cc1ccccc1` (stereo not drawn): the inhibition is 0.86%.

Regarding `O=C(NCCc1ccco1)c1ccc(OCc2cn3ccccc3n2)cc1`, the inhibition was 0.65%.

Consider `CCN(CC)CCN(C(=O)c1ccc2c(c1)CCCC2)c1nc2c(OC)cccc2s1`, for which the inhibition was -0.58%.

For `Nc1cccc(-c2cc(-c3ccccc3)nc(-c3cccc(N)c3)n2)c1`, the inhibition was -0.66%.

Consider `CC(OC(=O)c1cccnc1Cl)C(=O)NC1CCCCC1` (stereo not drawn), for which the inhibition was 2.75%.

For the compound `Cc1ccc([C@H]2N[C@]3(CCCN(Cc4ccccc4)C3=O)[C@H]3C(=O)N(Cc4ccccc4)C(=O)[C@@H]23)cc1`, the inhibition is 0.82%.

For `Cc1ccc(NC(=O)c2sccc2C)cc1[N+](=O)[O-]`, the inhibition was 5.25% (active).

On to `Cc1ccc(S(=O)(=O)N2CCC(C(=O)N3CCCCCCC3)CC2)cc1`, for which the inhibition is -0.36%.

Take `CC1(C)CC(=O)C=C(c2ccccc2CO)C1=O`: the inhibition was 0.81%.

For `N#Cc1ccc(OCC(=O)Nc2nc(-c3ccccn3)cs2)cc1`, the inhibition was -0.76%.

For `Cc1cc(C)c2c(=O)n3c(nc2c1)C(CC(C)C)NC(=O)c1cc2ccccc2cc1-3` (stereo not drawn), the inhibition was 0.81%.

Regarding `CN1CCn2cnc(C(=O)NCC(=O)OC(C)(C)C)c2C1=O`, the inhibition is 0.48%.

Turning to `COc1ccc(NC(=O)CN2C(=O)CSC2=O)cc1`, the inhibition was 4.34% (active).

Turning to `CC1=C(C(=O)N2CCOCC2)CC(CC(=O)NCC2CCCCC2)C(=O)N1Cc1ccc(F)cc1` (stereo not drawn), the inhibition is 0.65%.

As to `Cc1cccc(OCCC(=O)Nc2ccccc2C(N)=O)c1`, the inhibition was -0.79%.

In the case of `Fc1cccc(Cc2noc(CN3CCN(c4cnccn4)CC3)n2)c1`, the inhibition is -1.08%.

Turning to `Cc1nn(C)c(C(=O)NNC(=S)NC2CCCCC2)c1Cl`, the inhibition is -0.26%.

Regarding `CC1(c2cccc(N)c2)OCCO1`, the inhibition was 0.74%.

With `O=C(C[C@H]1C[C@H]2c3cc(NS(=O)(=O)c4ccc(F)cc4)ccc3O[C@H]2[C@H](CO)O1)NCc1cc(F)ccc1F`, the inhibition is -0.52%.

Regarding `O=[N+]([O-])c1ccc(C(S(=O)(=O)Cc2ccccc2)S(=O)(=O)Cc2ccccc2)cc1`, the inhibition was 1.99%.

Regarding `CC(C)CCOc1ccc(C(=O)Nc2cc(S(=O)(=O)N3CCOCC3)ccc2N2CCOCC2)cc1`, the inhibition is 1.57%.

Turning to `O=C(NC1CCCCC1)c1cc(C2CC2)on1`, the inhibition was 1.17%.

For the compound `O=C(CSCc1ccccc1)Nc1ccccc1`, the inhibition is 7.09% (active).

`COCCNc1ccc(-c2n[nH]c(=O)c3ccccc23)cc1[N+](=O)[O-]`: the inhibition is -1.07%.

For the compound `Cc1[nH]n(-c2ccccc2)c(=O)c1CCOC(=O)c1ccc(C(F)(F)F)cc1`, the inhibition is 5.49% (active).

Take `COCCCn1c(C(=O)NC2CCCCC2)cc2c(=O)n3cccc(C)c3nc21`: the inhibition is -1.22%.

With `Cc1cccc(NC(=O)CN2C(=O)CNC2=O)c1`, the inhibition is 1.34%.

As for `Clc1ccc(Nc2ccc3ccccc3n2)cc1`, the inhibition is 5.5% (active).

In the case of `COc1ccc(N(CC(=O)Nc2cccc3ccccc23)S(C)(=O)=O)c(OC)c1`, the inhibition is -0.73%.

Take `O=C(c1ccc(F)cc1)n1c(=S)nc2ccccn21`: the inhibition was 5.47% (active).

For `CN(C)C(CNC(=O)c1cc(Br)c(Br)s1)c1ccco1` (stereo not drawn), the inhibition was -0.16%.

As to `CC1(C)NC(=O)N(CC(=O)Nc2ccc(-c3ccccc3)cc2)C1=O`, the inhibition is 1.36%.

As for `Cc1ccccc1OS(=O)(=O)c1cccc([N+](=O)[O-])c1`, the inhibition was 1.42%.

Take `CCCCN1C[C@H](c2ccc(Br)cc2)[C@@H](CC(=O)Nc2ccc(Br)cc2)C1=O`: the inhibition is -0.08%.

As for `O=C1c2ccccc2C(=O)c2c1cccc2N1CCN(Cc2ccccc2)CC1`, the inhibition is 4.26% (active).

With `Cc1cccc(OCC(=O)Nc2ccccc2F)c1`, the inhibition was 5.58% (active).

In the case of `CCCCCCNC(=O)O[C@]12C[C@@H](C(=O)OC)[C@@H](C(=O)OC)C[C@@]1(O)CN(S(=O)(=O)c1ccc(C)cc1)C2`, the inhibition is 0.26%.

Regarding `CC1(C)CN(Cc2cccnc2)C(=O)[C@H]1CC(=O)Nc1ccc(Br)cc1`, the inhibition is -0.18%.

As for `O=C(Nc1ccccc1N1CCOCC1)c1csc2c1CCCC2`, the inhibition was -0.73%.

Turning to `Cc1snc(SCc2c(F)cccc2Cl)c1C#N`, the inhibition was -1.64%.

As to `Cc1ccc(C(=O)N[C@H](C(=O)N2CCN(c3ncccn3)CC2)C(C)C)cc1`, the inhibition is 1.36%.

Take `c1cc(-n2cnnn2)ccc1NC1=NCCC1`: the inhibition was 5.97% (active).

With `CCOC(=O)C(NC(C)=O)C(=O)Nc1ccc(OC)cc1` (stereo not drawn), the inhibition was 1.97%.

Turning to `N#CC1=C(N)Oc2cc(N)ccc2C1c1ccccc1` (stereo not drawn), the inhibition was 0.38%.

For the compound `COc1ccc(C(=O)NC(=S)NC2CCCCC2)cc1`, the inhibition was 1.16%.

Regarding `CCOC(=O)c1cn[nH]c1NC(=S)Nc1ccccc1`, the inhibition was 6.19% (active).

For the compound `COc1ccc(C(=O)O/N=C(\N)c2ccccn2)cc1[N+](=O)[O-]`, the inhibition is 4.71% (active).

In the case of `Clc1ccccc1-c1cc(COc2ccc3ccccc3c2)no1`, the inhibition was 4.61% (active).

As to `O[C@@H]1C[C@H](c2ccccc2)N(Cc2cccs2)C[C@H]1n1cc(C2CC2)nn1`, the inhibition is 1.9%.

For the compound `CCCCN1C(=O)C(CC(=O)NC(c2ccccc2)c2ccccc2)CC(C(=O)N2CCOCC2)=C1C` (stereo not drawn), the inhibition is 0.88%.

Take `CN1CCc2c(sc3c2c(NCc2ccco2)nc2nnnn23)C1`: the inhibition is 5.18% (active).

As to `CCc1c(N=O)c(-c2ccccc2)n(O)[n+]1[O-]`, the inhibition was 0.23%.

Regarding `CSc1ncccc1C(=O)N1CCCC(Nc2ccc(F)c(F)c2)C1` (stereo not drawn), the inhibition is -0.54%.

Regarding `CCOc1cc(/C=N/NC(=O)c2ccncc2)cc(Br)c1O`, the inhibition was -0.05%.

On to `Cn1c(CNc2nc(-c3ccccc3)cs2)nnc1SCC(=O)c1ccccc1`, for which the inhibition is -1.22%.

For the compound `O=C(NCCc1cccc(F)c1)C1CC(O)CN1C(=O)Nc1ccccc1` (stereo not drawn), the inhibition is 0.98%.

For `CCCNC(=O)C1CC(=O)N(c2ccc(OCc3ccccc3)cc2)C1` (stereo not drawn), the inhibition was 2.8%.

On to `Nc1ccc(S(=O)(=O)NC(=O)c2ccccc2)cc1`, for which the inhibition was 1.24%.

As for `CN(C)/C=C(/C(=O)c1ccccc1Cl)S(C)(=O)=O`, the inhibition is -0.35%.

Take `CC1CCCCC12NC(=O)N(CC(=O)N1CCN(c3ccccc3)CC1)C2=O` (stereo not drawn): the inhibition is 1.67%.

Regarding `CCn1c(SCC(=O)Nc2ccc3c(c2)OCCO3)nnc1C(C)C`, the inhibition is 2.27%.

As for `COC(=O)C1=C(C)N(C)C(C)=C(C(=O)OC)C1c1cccc(Br)c1`, the inhibition is -0.19%.

For `N#Cc1ccccc1NC(=O)c1ccc2c(c1)OCO2`, the inhibition is 2.82%.

As for `COc1ccc(C(=O)Nc2cccc(NC(=O)c3ccc(OC)cc3OC)n2)c(OC)c1`, the inhibition was -0.74%.

Regarding `O=C(Nc1ccc(Cl)cn1)c1ccccc1-c1ccccc1`, the inhibition is 1.12%.

With `Cc1ccc(C(=O)OC2CCCN(C)C2)cc1` (stereo not drawn), the inhibition is 1.89%.

Take `CCOC(=O)c1c(NC(=S)SC)sc(C(=O)N2CCc3ccccc3C2)c1C`: the inhibition was 0.87%.

With `C[C@@H]1CN([C@H](C)CO)S(=O)(=O)c2ccc(C#C[C@@H](C)O)cc2O[C@@H]1CN(C)Cc1ccc(-c2ccccc2)cc1`, the inhibition is -0.61%.

Take `COc1ccc(/C=C2/CCCc3ccccc3C2=O)cc1`: the inhibition was -1.11%.

As to `C[C@@H]1CN([C@@H](C)CO)C(=O)c2cc(NS(C)(=O)=O)ccc2O[C@@H](C)CCCCO[C@H]1CN(C)C(=O)Nc1ccc2c(c1)OCO2`, the inhibition was 0.65%.

Consider `Cc1ccc(N2CC(C(=O)Nc3ccc(S(=O)(=O)N4CCCC4)cc3)CC2=O)cc1C` (stereo not drawn), for which the inhibition is -0.34%.

Regarding `COC(=O)C[C@H]1C[C@@H]2c3cc(NC(=O)Nc4ccccc4)ccc3O[C@@H]2[C@@H](CO)O1`, the inhibition is 2.2%.

For `CC(C)(C)NC(=O)NCc1ccco1`, the inhibition was 4.44% (active).

Consider `CNS(=O)(=O)c1ccc(NC(=O)Nc2ccc3c(c2)OCO3)cc1`, for which the inhibition was 4.23% (active).

On to `Cc1cccc(NC(=O)Nc2ccc3c(c2)OCO3)n1`, for which the inhibition is 3.3%.

As to `COc1ccc(NC(=O)c2cc(=O)[nH]c3ccccc23)cc1S(=O)(=O)N1CCOCC1`, the inhibition is 1.51%.

As to `COc1ccc(Cn2c(=O)oc3ccccc32)cc1`, the inhibition is 0.51%.

`CCCCCC(=O)N1C[C@H](O)[C@@H](n2cc(COC(=O)c3ccccc3)nn2)C[C@@H]1c1ccc(C)cc1`: the inhibition was 0.45%.

Regarding `CCC(=O)Nc1ccc2nn(-c3ccc(F)cc3)nc2c1`, the inhibition is 1.93%.

Regarding `CC(=O)N1C(=O)C2(Nc3ccccc3N2)c2ccccc21`, the inhibition is 0.59%.

On to `COc1ccc(-c2nnc(SC(=O)N3c4ccccc4Sc4ccccc43)o2)cc1`, for which the inhibition was -1.53%.

On to `N#Cc1c(NC(=O)CCCl)sc2c1CCCCC2`, for which the inhibition was 1.1%.

Take `COC(=O)/C=C/C(=O)NCc1ccco1`: the inhibition is 1.74%.

With `CCCCCCn1c(=O)n2n(c1=O)C[C@]1(OC(=O)NCc3ccc(OC)c(OC)c3)CN(S(=O)(=O)c3ccc(C)cc3)C[C@]1(O)C2`, the inhibition was -0.07%.

By inhibition is commonly meant the change of the read-out against control, counted positive when it falls.
